The values below come from PubChem BioAssay (Tox21).

Inconclusive results are not listed. Unmarked numbers belong to inactive results. The source made the active and inactive calls. Unless noted, calls come from the whole dose curve.
% is set by controls: 0 for no effect and ±100 for the full control effect.

Tested on in the first test: not listed separately
The test can be described thus: qHTS assay to identify small molecule antagonists of the sonic hedgehog signaling (Shh) pathway (AID 1259369). Note: nearly all actives have a fitted effect of over 45% in size. Conditions: NIH/3T3 Gli1-Luc reporter, Shh antagonist, luminescence 24 h; series mostly up to 92.4 µM; activity change, negative = inhibition: at the top concentration. The method in brief:
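Stable Gli1-Luc reporter NIH/3T3 clone; quantitative HTS in stimulated mode with conditioned medium. Luminescence measured after 24hr compound treatment at 37 C.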
A general note: In qHTS, concentration-response curves come from the screen itself.
Turning to `N#CN`, the “activity change, negative = inhibition” value was 0% [at 240 µM].

On to `COc1ccc(C=O)cc1O`, for which the “activity change, negative = inhibition” value is 7.9%.

Consider `O=C(NC(O)C(Cl)(Cl)Cl)NC(O)C(Cl)(Cl)Cl` (stereo not drawn), for which the “activity change, negative = inhibition” value was -1.54% [at 42.5 µM].

For `CCC(CC)(CNC(=O)CCCO)c1cccc(OC)c1`, the “activity change, negative = inhibition” value is 0.728% [at 42.5 µM].

As for `CN(C)CCc1c[nH]c2cccc(OP(=O)(O)O)c12`, the “activity change, negative = inhibition” value was 1.49%.

Turning to `BrCC1CO1` (stereo not drawn), the “activity change, negative = inhibition” value is 24.9%.

Take `C[N+]1(C)CCCCC1`: the “activity change, negative = inhibition” value was -4.57%.

With `CCN(CC)C1CCCCC1`, the “activity change, negative = inhibition” value is 29.4%.

Consider `CCCOC(=O)c1cncn1C(C)c1ccccc1` (stereo not drawn), for which the “activity change, negative = inhibition” value is 9.97% [at 42.5 µM].

With `C=CC(=O)OCCN(C)C`, the “activity change, negative = inhibition” value is -2.78%.

As for `C#CC(C)(C)O`, the “activity change, negative = inhibition” value was 0.746%.

For another test, the target named is Estrogen receptor beta (Homo sapiens) (UniProt Q92731). In words: qHTS assay to identify small molecule agonists of the estrogen receptor beta (ER-beta) signaling pathway (AID 1259377; active = well fitted activation curve with a large enough effect in the signal ratio in the repeat runs, not every such curve was filed as active; the % refers to the signal ratio; note: potency is the fitted concentration of half-maximal effect). Conditions: ER-beta-UAS-bla HEK293T, beta-lactamase FRET ratio, 16 h; series mostly up to 92.4 µM; activation: at the top concentration. The method, boiled down: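 qHTS in ER-beta-UAS-bla HEK293T cells: 6 hr settling, then 16 hr compound at 37C, then LiveBLAzer substrate 2 h at RT before fluorescence reading.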
Chain of Estrogen receptor beta (Homo sapiens) (Q92731 whole entry, looked up): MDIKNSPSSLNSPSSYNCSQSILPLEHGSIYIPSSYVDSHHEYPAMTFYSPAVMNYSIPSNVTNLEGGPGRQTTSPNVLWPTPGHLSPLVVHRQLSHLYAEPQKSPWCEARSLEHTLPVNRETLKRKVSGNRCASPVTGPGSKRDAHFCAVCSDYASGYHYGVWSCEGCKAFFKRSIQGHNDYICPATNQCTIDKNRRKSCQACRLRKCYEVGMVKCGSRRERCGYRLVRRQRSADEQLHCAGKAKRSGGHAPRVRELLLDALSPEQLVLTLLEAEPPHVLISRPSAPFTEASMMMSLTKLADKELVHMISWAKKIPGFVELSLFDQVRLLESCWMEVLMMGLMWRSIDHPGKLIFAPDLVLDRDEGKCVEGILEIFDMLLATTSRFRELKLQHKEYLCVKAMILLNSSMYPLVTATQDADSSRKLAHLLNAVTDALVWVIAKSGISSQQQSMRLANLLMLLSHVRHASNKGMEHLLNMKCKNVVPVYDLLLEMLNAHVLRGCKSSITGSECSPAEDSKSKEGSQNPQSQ
Regarding `C[C@H](CN1CCOCC1)C(C(=O)N1CCCC1)(c1ccccc1)c1ccccc1`, the “activation” value is -3.73%.

`COC[C@@H](NC(C)=O)C(=O)NCc1ccccc1`: the “activation” value is 6.14% [at 42.5 µM].

With `CC[C@@H](CO)NC(=O)[C@@H]1C=C2c3cccc4[nH]cc(c34)C[C@H]2N(C)C1`, the “activation” value is 3.52% [at 42.5 µM].

For the compound `CC[C@@H](CO)NC(=O)[C@@H]1C=C2c3cccc4c3c(cn4C)C[C@H]2N(C)C1`, the “activation” value is 5.25% [at 42.5 µM].

On to `Cc1ccc2cc(C)ccc2c1`, for which the “activation” value was 0.255%.

As for `O=C(Cl)OCc1ccccc1`, the “activation” value is 3.76%.

For `CCN[C@@H](C)Cc1ccccc1`, the “activation” value is 1.73%.

With `CCOC1Oc2ccc(OS(C)(=O)=O)cc2C1(C)C` (stereo not drawn), the “activation” value was 0.0955%.

Take `Clc1nc(Cl)nc(Nc2ccccc2Cl)n1`: the “activation” value was 9.38%.

For `CC(Cc1ccccc1)NCCCCl` (stereo not drawn), the “activation” value is 1.71% [at 42.5 µM].

Consider `Clc1cc2c(cc1Cl)Oc1cc(Cl)c(Cl)cc1O2`, for which the activation was -4.72% [at 0.348 µM].

`CCNc1nc(Cl)nc(NC(C)(C)C)n1`: the Potency is 27.3 µM (active).

Take `CC(C)(C1CCC(O)CC1)C1CCC(O)CC1` (stereo not drawn): the Potency was 21.7 µM (active).

In the case of `C=CCc1cc(OC)c2c(c1)OCO2`, the “activation” value is -0.172%.

Turning to `CC(C)N(Cc1ccccc1)C(=O)C(C)(C)C`, the “activation” value is 7.04%.

Regarding `Cc1cc(OC(=O)N(C)C)nn1C(=O)N(C)C`, the “activation” value is -0.207%.

Consider `CCC1(c2ccccc2)CCC(=O)NC1=O` (stereo not drawn), for which the “activation” value was -2.65% [at 42.5 µM].

`CN(C)C(=O)Oc1cc(OC(=O)N(C)C)cc(C(O)CNC(C)(C)C)c1` (stereo not drawn): the “activation” value is 3.66% [at 42.5 µM].

Consider `N[C@@H]1C[C@H]1c1ccccc1`, for which the “activation” value was -2.77% [at 42.5 µM].

With `O=C/C=C/c1ccco1`, the “activation” value is -1.12%.

Regarding `OP(O)c1ccccc1`, the “activation” value was 3.9%.

As to `CCC(C)(C#N)N=NC(C)(C#N)CC` (stereo not drawn), the “activation” value was -1.68%.

As to `OCC(Cl)CCl` (stereo not drawn), the “activation” value is -3.94%.

`O=C(Cl)C(Cl)(Cl)Cl`: the “activation” value was 5.01%.

As to `N#CN`, the “activation” value is -2.54% [at 240 µM].

In the case of `COc1ccc(C=O)cc1O`, the “activation” value is -4.03%.

Regarding `O=C(NC(O)C(Cl)(Cl)Cl)NC(O)C(Cl)(Cl)Cl` (stereo not drawn), the “activation” value is 3.52% [at 42.5 µM].

For the compound `CCC(CC)(CNC(=O)CCCO)c1cccc(OC)c1`, the “activation” value is -0.431% [at 42.5 µM].

As for `CN(C)CCc1c[nH]c2cccc(OP(=O)(O)O)c12`, the “activation” value was 0.865%.

Turning to `BrCC1CO1` (stereo not drawn), the “activation” value is -4.81%.

As for `C[N+]1(C)CCCCC1`, the “activation” value was 0.509%.

As to `CCN(CC)C1CCCCC1`, the “activation” value was 5.51%.

As for `CCCOC(=O)c1cncn1C(C)c1ccccc1` (stereo not drawn), the “activation” value was 3.51% [at 42.5 µM].

For `C=CC(=O)OCCN(C)C`, the “activation” value is -2.21%.

`C#CC(C)(C)O`: the “activation” value was 0.239%.

Another test has the same target. In words: qHTS assay to identify small molecule antagonists of the estrogen receptor beta (ER-beta) signaling pathway (AID 1259378; active = well fitted inhibition curve with a large enough effect in the signal ratio in the repeat runs, not every such curve was filed as active; the % refers to the signal ratio). Conditions: ER-beta-UAS-bla HEK293T, beta-lactamase FRET ratio, 16 h; series mostly up to 92.4 µM; activity, negative = inhibition: at the top concentration. The method, boiled down: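 Antagonist mode: compounds added to beta-lactamase reporter HEK293T ER-beta-UAS cells stimulated with E2 (1nM final), 16 hr at 37C. LiveBLAzer B/G FRET substrate, 2 hours room temperature, fluorescence read-out.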
For the compound `C[C@H](CN1CCOCC1)C(C(=O)N1CCCC1)(c1ccccc1)c1ccccc1`, the “activity, negative = inhibition” value is -0.184%.

Consider `COC[C@@H](NC(C)=O)C(=O)NCc1ccccc1`, for which the “activity, negative = inhibition” value was 11% [at 42.5 µM].

With `CC[C@@H](CO)NC(=O)[C@@H]1C=C2c3cccc4[nH]cc(c34)C[C@H]2N(C)C1`, the “activity, negative = inhibition” value is 2.13% [at 42.5 µM].

In the case of `CC[C@@H](CO)NC(=O)[C@@H]1C=C2c3cccc4c3c(cn4C)C[C@H]2N(C)C1`, the “activity, negative = inhibition” value is -2.4% [at 42.5 µM].

For `Cc1ccc2cc(C)ccc2c1`, the “activity, negative = inhibition” value is 1.03%.

Regarding `O=C(Cl)OCc1ccccc1`, the “activity, negative = inhibition” value is 6.22%.

As to `CCN[C@@H](C)Cc1ccccc1`, the “activity, negative = inhibition” value is 16.8%.

Turning to `CCOC1Oc2ccc(OS(C)(=O)=O)cc2C1(C)C` (stereo not drawn), the “activity, negative = inhibition” value was -16.7%.

Take `Clc1nc(Cl)nc(Nc2ccccc2Cl)n1`: the “activity, negative = inhibition” value is 23.3%.

For `CC(Cc1ccccc1)NCCCCl` (stereo not drawn), the “activity, negative = inhibition” value was 3.72% [at 42.5 µM].

For the compound `Clc1cc2c(cc1Cl)Oc1cc(Cl)c(Cl)cc1O2`, the activity, negative = inhibition is 4.24% [at 0.349 µM].

Regarding `CCNc1nc(Cl)nc(NC(C)(C)C)n1`, the “activity, negative = inhibition” value is 13%.
